# KB-V1 cytotox – qHTS assay for MDR1-selective chemotherapeutics: Primary screen using the drug-selected MDR subline cells KB-V1 | KB-V1 MDR cells viability, CellTiter-Glo, 72 h | Potency, µM (doses to about 46.1 µM), hits mostly cytotoxic | hit rate 3.4% among 400,000 | AID 1347076, 2019; note: % is set by controls: 0 for no effect and ±100 for the full control effect; nearly all actives have a fitted effect of over 60% in size
#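 Cytotoxicity toward P-gp-expressing KB-V1 cells was determined as loss of CellTiter-Glo luminescence after 72 h at 37 degrees C. Compounds were tested in quantitative HTS format across a concentration range, with curves fitted to normalized data.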
# SW480 rerep – A quantitative high throughput screen for small molecules that induce DNA re-replication in SW480 colon adenocarcinoma cells; SW480 DNA re-replication, Hoechst DNA content imaging, 48 h; hit rate 1.8% among 340,000; Potency, µM (doses to about 46.1 µM), inactives show at the highest dose re-replication activation, usual class: activators; AID 624297, 2012; note: % of control where 0% means no effect; nearly all actives have a fitted effect of over 55% in size
#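 Treated cells incubate 48 hr (37 C, 5% CO2), are stained 40 min with Hoechst, and nuclear fluorescence is enumerated; a rise in nuclei with high DNA signal marks re-replication.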
# ELG1 DNA repair – qHTS screen for small molecules that inhibit ELG1-dependent DNA repair in human embryonic kidney (HEK293T) cells expressing luciferase-tagged ELG1. HEK293T ELG1-luciferase reporter, luminescence, 16 h; DNA damage induced by 5-fluorouridine. Potency, µM (titrated, usually from 46.1 µM), without a hit: at the highest dose activity change, negative = inhibition, usual class: inhibitors. hit rate 2.3% among 330,000. AID 504467, 2011; note: % is set by controls: 0 for no effect and ±100 for the full control effect; nearly all actives have a fitted effect of over 55% in size
#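 5-Fluorouridine DNA damage + compound/DMSO, 2,000 cells/well, 16 h, 37 °C/5% CO2. ONE-Glo, 30 min RT, luminescence. Readout = decrease in reporter signal.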
# KB-3-1 tox – qHTS assay for MDR1-selective chemotherapeutics: Primary screen using the parental adenocarcinoma cell KB-3-1; KB-3-1 viability, CellTiter-Glo ATP luminescence, 72 h; Potency, µM (doses to about 46.1 µM), hits mostly cytotoxic; hit rate 1.4% among 400,000; AID 1347075, 2019; note: % is set by controls: 0 for no effect and ±100 for the full control effect; nearly all actives have a fitted effect of over 60% in size
#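 72 h, 37 °C compound treatment of KB-3-1 parental cells; CellTiter-Glo added, 10 min, luminescence read. Data corrected against DMSO-only plates and normalized before curve fitting.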
# MCF10A rereplic – A quantitative high throughput screen for small molecules that induce DNA re-replication in MCF 10a normal breast cells; MCF 10A DNA re-replication, Hoechst nuclear intensity, 48 h; hit rate 2.9% among 350,000; Potency, µM (highest dose often 46.1 µM), inactives show at the top dose activity, positive = re-replication, most hits filed as activators; AID 624296, 2012; note: % of control where 0% means no effect; nearly all actives have a fitted effect of over 50% in size
# Numbers without * were called inactive; i = inactive; ? = inconclusive; . = no result given. Most compounds without a hit are left out; they make up all but 8.1% or so of the library. Calls come from the whole dose curve; as a rule, active = well fitted curve in the direction sought with a large enough effect; inconclusive = small, poorly fitted or top-dose-only effect, or another doubt; inactive = no such curve, though single readings can be large; an effect the other way counts as inactive or inconclusive. Potency is the fitted concentration of half-maximal effect.
SMILES,KB-V1 cytotox,SW480 rerep,ELG1 DNA repair,KB-3-1 tox,MCF10A rereplic
O=C(Nc1cccc(F)c1)N1CCc2nc(NCc3cccc(Oc4ccccc4)c3)ncc2C1,18µM*,.,.,?,.
Cc1cccc(Oc2ccccc2NC(=O)CSCC(=O)Nc2cc(C)on2)c1,7.3µM*,-3%,?,?,19%
CC1(C)Cc2nc3sc4c(=O)n(CC(=O)NCc5ccccc5)cnc4c3cc2CO1,3.7µM*,?,15%,2.6µM*,6.5µM*
O=C(CNC(=O)OCc1ccccc1)NC(Cc1cnc[nH]1)C(=O)O (configuration not stated),i,-5%,.,i,-4%
COc1ccc(NC(=O)C23CC4CC(C2)CC(n2cnc(Br)n2)(C4)C3)cc1Cl,9.2µM*,-2%,?,i,7%
CC(=O)Nc1cc(C)c(S(C)(=O)=O)c(C)c1,i,-61%,5%,i,?
COc1ccccc1/C=N/N1CCN(c2ccc(Cl)cc2)CC1,i,-7%,-14%,i,2%
O=C(N/N=C/c1ccc(F)cc1)c1c(O)c2ccccc2[nH]c1=O,10µM*,.,?,?,?
CCCCCCCC(=O)N/N=C/c1cccnc1,i,-10%,0%,i,-4%
CC(=O)c1cccc(NC(=O)/C=C/c2ccc(S(=O)(=O)N3CCOCC3)cc2)c1,i,-16%,23µM*,i,1%
COC(=O)c1ccc(NC(=O)C2CC2)o1,i,-4%,8%,i,2%
CCN1CC=C2C(C1)C(c1ccc(Cl)s1)C(C#N)=C(N)C2(C#N)C#N (configuration not stated),15µM*,-2%,0%,i,4%
Cc1ccc(S(=O)(=O)C2(C(=O)N3CCN(c4cc(C)ccc4C)CC3)CC2)cc1,i,22%,26µM*,i,3%
CN(C)S(=O)(=O)c1ccc(NC(=O)Cn2nc(-c3ccc4c(c3)OCCO4)ccc2=O)cc1,?,18µM*,.,?,70%
O=C(Nc1cccnc1)c1ccc([N+](=O)[O-])s1,i,?,?,?,?
O=C(Nc1ccc(N2CCN(C(=O)c3cccs3)CC2)cc1)c1ccc(F)cc1,0.18µM*,-11%,18µM*,i,0%
O=C(NCCCN1CCN(CCCNC(=O)c2ccccc2F)CC1)c1ccccc1F,i,7.3µM*,12%,i,19%
CCCN(CCC)c1nc(-c2ccccn2)nc2ccccc12,2.9µM*,10µM*,?,4.6µM*,21µM*
O=C(NCCc1ccccc1)C1CCCN(c2cnccn2)C1 (configuration not stated),i,-17%,8%,i,-4%
COc1cccc(/C=C/C(=O)OCC(=O)c2c[nH]c3ccccc23)c1OC,i,-7%,16µM*,i,-7%
Nc1nnc(SCC(=O)Nc2cccnc2Cl)s1,i,-7%,14%,i,1%
CC(=O)N1CCc2cc(S(=O)(=O)NCCC(=O)N3CCc4ccccc4C3)ccc21,23µM*,0%,23µM*,?,2%
S=C(NCCc1ccccn1)Nc1cccc(Cl)c1,21µM*,6%,9%,i,19%
Cc1cccc(/N=C/c2nc(-c3ccccc3Br)oc2O)n1,i,4.1µM*,7%,i,-17%
Cc1ccc(NC(=O)c2cc(Cl)nc3ccccc23)cc1,i,-13%,-8%,i,2%
SMILES,KB-V1 cytotox,SW480 rerep,ELG1 DNA repair,KB-3-1 tox,MCF10A rereplic
O=c1c2c3c(sc2nc(N2CCNCC2)n1CCc1ccccc1)CCCCC3,i,-7%,9%,i,-2%
CC(=O)Nc1ccc(S(=O)(=O)NCCC(=O)N2CCN(C(c3ccccc3)c3ccccc3)CC2)cc1,i,-6%,-26%,i,13%
CC[n+]1c(/C=C(\C)OC)sc2ccccc21,i,-3%,?,i,-4%
CC(C)(C)c1ccc(OCCC(=O)Nc2cccc(S(=O)(=O)N3CCCCC3)c2)cc1,21µM*,16%,-3%,?,7%
c1ccc(-c2cc3c(ccc4nonc43)nn2)cc1,i,14%,?,i,-1%
CCOC(=O)C1C(=O)C=C(c2ccc(C)cc2)CC1c1ccc([N+](=O)[O-])cc1 (configuration not stated),7.3µM*,-21%,?,i,-1%
CC(=NNC(N)=S)c1ccc2cc3c(cc2c1)OCO3,0.58µM*,.,.,?,.
COc1ccccc1NC(=O)c1ccc(COc2ccccc2OC)o1,i,8%,?,i,-7%
CC1CCCN(c2nc3nonc3nc2N2CCCC(C)C2)C1 (configuration not stated),i,-5%,-5%,i,17%
CCN=C1S/C(=C/c2ccc(-c3ccc(F)cc3)o2)C(=O)N1CC,i,?,-2%,i,8.2µM*
Cc1cccc(NC(=O)c2ccc([N+](=O)[O-])o2)c1C,?,7.3µM*,7%,i,13µM*
O=C(Nc1nc2ccccc2[nH]1)c1ccc(Cl)cc1,?,-1%,?,?,4%
O=C(N/N=C/C=C/c1ccccc1)c1cc2c(ccc3ccccc32)o1,?,12µM*,?,?,?
CCCc1cc(=O)oc2cc3oc(C)c(C)c3cc12,15µM*,0%,4%,i,16%
CCOc1ncccc1C(=O)Nc1ccc(F)c(F)c1,?,-7%,8%,i,8%
Cc1cc(NC(=O)NC2(C(F)(F)F)Oc3ccc(Cl)cc3O2)no1 (configuration not stated),18µM*,10%,?,?,-1%
COc1cccc(NC2=NC3(CCCCC3)N=C(N)N2)c1,i,-1%,-1%,i,-2%
Cc1[nH]c(-c2ccc(F)cc2)cc1C(=O)N1CCN(c2ccccc2)CC1,i,-3%,?,i,?
CS(=O)(=O)N(CC(=O)N1CCc2ccccc2C1)c1cccc(Br)c1,i,-5%,.,i,-3%
O=C1CN(C(=O)COC(=O)CCS(=O)(=O)c2ccccc2)c2ccccc2N1,i,-6%,-2%,i,-1%
C[C@H]1COC(=O)[C@H](NC(=O)OCC2c3ccccc3-c3ccccc32)C/C=C\C[C@H](CC(=O)N(CCO)Cc2ccccc2)C(=O)N1,i,?,26µM*,i,?
